The remaining activity is the signal under treatment as a percentage of the control signal. By viability is commonly meant the share of living cells, or the viability signal relative to a control.

A short description of test [1]: Wnt pathway potentiators raising nuclear beta-catenin – imaging, WNT3A-conditioned medium, mouse C2C12, NPC library, primary screen (AID 1117326; in the data active means nuclear beta-catenin stimulation mostly above about 4.2%, no sharp cut-off; inactive means mostly below about 10%). As to conditions: stronger effect = higher value.
A short description of test [2]: stimulators of insulin release from INS-1E, primary screen, cell-based, 5 mM glucose, NPC library (AID 1117329;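 active means compound raises insulin release from rat beta cells at 5 mM glucose, no numeric limit stated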). As to conditions: rat INS-1E insulin secretion, at 10 µM, stronger effect = higher value.
The nature of test [3]: growth inhibition of GSK3B-pretreated HCT116 cells – cell-based, CellTiter-Glo, 0.2 to 20 µM (AID 1117336;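 active means compounds lowering colon cancer cell viability after pretreatment blocking the GSK3B kinase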). Particulars: HCT116 viability after GSK3B inhibitor, at 20 µM, stronger effect = higher value. On the technique in general: Cellular ATP, detected with luciferase, serves as a proxy for viable cell number.
Test [4] in a line: inhibition of endothelial tube formation, primary screen, imaging, VEGF stimulated, CD31 staining, tube area, NPC library (AID 1117340;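 active means compound that reduces growth-factor-driven endothelial tube area in a mixed cell culture, no cutoff stated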). Particulars: VEGF-stimulated ADSC/ECFC co-culture, at 10 µM, stronger effect = higher value.
Test [5] is described as follows: GLP1 release stimulators, primary, NCI-H716, NPC library (AID 1117341). As to conditions: NCI-H716 cells, at 10 µM, stronger effect = higher value.
Test [6] can be described thus: HCT116 colon cancer cell growth inhibition, primary screen, CellTiter-Glo luminescence, NPC library (AID 1117342;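 active means compounds that lower survival of HCT116 colon cancer cells in the luminescence readout, no numeric limit stated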). Particulars: at 20 µM (top of the series).
A short description of test [7]: reduced SW480 viability measured with CellTiter-Glo, NPC library, primary (AID 1117343;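 active means compounds that lower viability of the colon cancer cells in the luminescence readout, with no numeric limit stated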). As to conditions: CellTiter-Glo luminescence; at 20 µM (top of the series).
A short description of test [8]: NPC library primary testing for decreased DLD-1 cell viability via CellTiter-Glo (AID 1117346;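 active means compounds that lower survival of DLD-1 colon cancer cells in the luminescence readout, no cutoff given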). As to conditions: DLD-1 viability, CellTiter-Glo luminescence; at 20 µM (top of the series).
For test [9], the system named is Aerobactin synthetase IucA (Klebsiella pneumoniae, hypervirulent). Kind of test: biochemical IucA inhibition screen of LOPAC library by absorbance (AID 1346212; call rule not given here;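 further: 100% = no compound wells and 0% = no enzyme wells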). As to conditions: IucA enzyme assay, absorbance (OD) readout; stronger effect = lower value;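 tested at 8 µM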.
Test [10] in a line: viability loss with induced miR-34 in A549 – imaging, A549 dox-inducible miR-34, nuclei and caspase counts, primary screen (AID 1347080;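 active means compounds whose cell count with miR-34 switched on is under 0.7 times the count with it off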). Particulars: A549 miR-34 inducible, Hoechst nuclei count, 48 h.
The nature of test [11]: galactose survival enhancers in mitochondrial complex I cybrids – cell-based, galactose medium, ATP luminescence, primary screen (AID 1645843;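 active means z-score of at least 1.8 in each of two replicates, scored against plate mean and spread of sample wells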;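 further: positive z means more ATP and so rescue of galactose-driven cybrid death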). As to conditions: complex I mutant cybrid cells, 72 h, stronger effect = higher value.
The nature of test [12]: MELAS cybrid and Rieske KO viability enhancers – cell-based, MELAS cybrids, Rieske KO mouse fibroblasts, CellTiter-Glo, primary screen (AID 1508586;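 active means mean z-score across replicates of 1.96 or higher in either the MELAS or the Rieske mutant cell line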;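 further: z relative to plate mean and SD of compound and empty wells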). Particulars: low glucose.
Test [13] is described as follows: compounds altering viability of human ES cells (AID 493140; call rule not given here;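 further: cells exposed to compounds for four days before counting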). Particulars: human embryonic stem cell survival screen; stronger effect = higher value.
Test [14] is described as follows: P. berghei load reduction in hepatocytes – cell-based, HepG2, luciferase luminescence, HepG2 viability, primary screen (AID 624349; in the data active means parasite load remaining mostly below about 12%, no sharp cut-off; inactive means mostly above about 10%;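 further: 100% = mean of DMSO negative control wells on the same plate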). Particulars: P. berghei liver stage in HepG2, luciferase luminescence, concentration not given here; parasite load remaining: stronger effect = lower value; viability: measured here: HepG2 viability without parasites.
The mark [15] stands for this setting: stronger effect = lower value, cell number ratio, induced over uninduced.
[16] abbreviates: measured here: relative caspase fold change +Dox/-Dox.
[17] abbreviates: measured here: total cells with miR-34 induction, stronger effect = lower value.
Setting [18] is: measured here: total cells without miR-34 induction.
The mark [19] stands for this setting: MELAS cybrid survival, CellTiter-Glo 48 h, stronger effect = higher value.
[20] abbreviates: Rieske KO mouse fibroblast survival, CellTiter-Glo 72 h.

Active and inactive are the calls of the source.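 How the source made its calls, unless noted: active means compound raises GLP1 secretion from the human gut endocrine cells, with no numeric limit stated; inactive means the rest.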

With `C=CCN1C[C@H](C)N([C@H](c2ccc(C(=O)N(CC)CC)cc2)c2cccc(OC)c2)C[C@H]1C`, the nuclear beta-catenin stimulation was 1.7% (inactive) in test [1] (at 10 µM) and -0.7% in [1] (stimulation, at 2 µM). The insulin secretion stimulation in test [2] is -1.1% (inactive). The viability decrease in test [3] was 4.6% (inactive). Moreover, in [4], the tube area decrease was 3.8% (inactive). Further, the GLP1 secretion stimulation in test [5] was 5.2% (inactive). In addition, the inhibition of viability in test [6] was 35% (inactive). Further, the viability decrease (inhibition) in test [7] was 6% (inactive); in test [8], 23.5% (inactive). Further, the remaining activity in test [9] was 109% (inactive). Besides, the fold change was 0.944 (inactive) in test [10] (setting [15]) and 1.05 in test [10] (setting [16]). Also, the cell count in test [10] (setting [17]) worked out at 8480; in test [10] (setting [18]), 8990. The z-score in test [11] is 0.105 (inactive).

With `CCCCCCC(=O)CCCCCC/C=C/C[C@@H](O)[C@H](O)[C@@](N)(CO)C(=O)O`, the nuclear beta-catenin stimulation in test [1] (at 10 µM) was -0.4% (inactive); in test [1] (stimulation, at 2 µM) it was 1.7%. The insulin secretion stimulation in test [2] was 1.7% (inactive). Also, the viability decrease in test [3] is -39.7% (inactive). Moreover, in test [4], the tube area decrease was -16.8% (inactive). In addition, the GLP1 secretion stimulation in [5] was -2.8% (inactive). In test [6], the inhibition of viability was -29.4% (inactive). Further, the viability decrease (inhibition) in test [7] was 31.4% (inactive); in test [8], 9.9% (inactive). The fold change in [10] (setting [15]) is 0.991 (inactive); in test [10] (setting [16]), 0.843. The cell count is 5220 in [10] (setting [17]) and 5270 in test [10] (setting [18]).

On to `CCN[C@@H](C)Cc1cccc(C(F)(F)F)c1`, for which the nuclear beta-catenin stimulation in test [1] (at 10 µM) is 3% (inactive); in test [1] (stimulation, at 2 µM), 2.2%. Also, the insulin secretion stimulation in test [2] is 8.8% (inactive). Besides, the viability decrease in [3] was -3.65% (inactive). Moreover, the tube area decrease in test [4] was 29.2% (active). Moreover, in test [5], the GLP1 secretion stimulation is 1.3% (inactive). Moreover, in [6], the inhibition of viability was -3.9% (inactive). Also, the values for the viability decrease (inhibition) in [7] and in test [8] were 17.9% (inactive) and -6.6% (inactive), respectively. For the same compound, the z-score in test [12] (setting [19]) was -1.11 (inactive); in test [12] (setting [20]), 0.177.

Turning to `O=C(NCNC(=O)NC1C(=O)NC(=O)N1CO)NC1C(=O)NC(=O)N1CO` (centres undefined), the survival in test [13] was 33.2 (inactive). The parasite load remaining in [14] is 92.1% (inactive). Also, the viability in [14] amounted to 79.2%. Also, the nuclear beta-catenin stimulation in test [1] (at 10 µM) is -1.7% (inactive); in test [1] (stimulation, at 2 µM), 0.2%. The insulin secretion stimulation in test [2] is 1.2% (inactive). For the same compound, the viability decrease in [3] is -3.4% (inactive). The tube area decrease in test [4] was -8.4% (inactive). Besides, the GLP1 secretion stimulation in test [5] was -0.8% (inactive). Further, the inhibition of viability in test [6] is -1.8% (inactive). For the same compound, the viability decrease (inhibition) in test [7] is 3.1% (inactive); in test [8], 8.4% (inactive). Moreover, the fold change was 0.914 (inactive) in test [10] (stronger effect = lower value) and 0.72 in test [10] (setting [16]). Further, the cell count in test [10] (setting [17]) amounted to 9340; in [10] (setting [18]) it was 10200. In addition, the z-score in [12] (setting [19]) is 0.818 (inactive); in test [12] (setting [20]), 0.0717.

In the case of `C[C@@H]1CN(C2CCC(C#N)(c3ccc(F)cc3)CC2)CC[C@]1(C(=O)O)c1ccccc1` (some centres undefined), in test [13], the survival was 4.42 (inactive). Further, the parasite load remaining in [14] was 126% (inactive). In addition, the viability in test [14] came out at 76.2%. Besides, the nuclear beta-catenin stimulation was 0% (inactive) in test [1] (at 10 µM) and 0.4% in test [1] (stimulation, at 2 µM). Also, in [2], the insulin secretion stimulation is -1.7% (inactive). In [3], the viability decrease is 18.6% (inactive). Further, the tube area decrease in test [4] was 9.6% (inactive). Also, the GLP1 secretion stimulation in test [5] is 1.1% (inactive). For the same compound, the inhibition of viability in [6] was 15.3% (inactive). For the same compound, the viability decrease (inhibition) in test [7] was 33.5% (inactive); in test [8] it was 30.7% (inactive). Further, the fold change in test [10] (stronger effect = lower value) was 0.976 (inactive); in test [10] (setting [16]), 0.701. The values for the cell count in test [10] (setting [17]) and in test [10] (setting [18]) were 9400 and 9630, respectively. Moreover, the z-score in test [12] (setting [19]) is -1.75 (inactive); in test [12] (setting [20]) it was -1.19.

As for `CCOC(=O)C=C(C)C=CC[C@@H](C)CCCC(C)C`, the nuclear beta-catenin stimulation in test [1] (at 10 µM) is 0.8% (inactive); in test [1] (stimulation, at 2 µM), -0.1%. The insulin secretion stimulation in test [2] is 1.05% (inactive). Further, the GLP1 secretion stimulation in test [5] is -6.5% (inactive).
